Assay outcomes from PubChem BioAssay.
A selection: hits, their analogues and other compounds. The true share with any hit is near 2.7%.
CF NFkB block – blocks PAF-induced NF-kB reporter in cystic fibrosis cells; KKLEB NF-kB-GFP reporter, GFP fluorescence overnight; inhibition, % at 5 µM; hit rate 0.86% among 360,000;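 active means at least 50% inhibition at 5 µM, scaled per plate between neutral and stimulator controls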;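 further: PAF is a Pseudomonas aeruginosa culture filtrate used as stimulus; plate controls were PAF-stimulated DMSO wells for no effect and unstimulated DMSO wells for full effect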
Shn3 inh set2 – Schnurri-3 reporter inhibition in Clone20 osteoblasts; Clone20 osteoblast Shn3 3'UTR firefly luciferase, 24 h; inhibition, % at 12.5 µM; hit rate 0.52% among 360,000; AID 588674;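 active means mean inhibition of at least 75% with every replicate also reaching 75%; inconclusive means mean inhibition at least 75% but some replicate below; inactive means mean inhibition below 75%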;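 further: 0% = median of neutral control wells and 100% = pilot-screen positive control compound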
Peg3 prom inh – Peg3 promoter activity inhibition; HeLa PEG-Prom luciferase reporter, luminescence, overnight; inhibition, % at 20 µM; AID 588405; hit rate 1.7% among 360,000;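 active means inhibition of at least 50% at 20 µM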
KKLEB cytotox – CF airway cell cytotoxicity counter-screen; AID 602141; activity change (cytotoxicity), % at 5 µM; KKLEB CF airway cells viability, ATPlite luminescence, overnight; hits give low values; cells stimulated with P. aeruginosa culture filtrate; hit rate 0.36% among 360,000;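 active means corrected activity change at or below -50% at 5 µM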
MITF TRPM1 inh – inhibitors of MITF-driven TRPM1 promoter in melanoma cells; hit rate 0.83% among 330,000; SK-MEL-5 TRPM1 promoter luciferase, 24 h; inhibition, % at 12.5 µM; AID 488899;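 active means mean inhibition across replicates of 60% or more, whatever share of single replicates reaches that level; inconclusive means some that reach 60%, reason not given; inactive means mean inhibition across replicates below 60%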
HIF-2a block – blocks HIF-2a reporter activity; 786-0 RCC cells HIF-2a reporter, luciferase luminescence, overnight; inhibition, % at 18.8 µM; hit rate 0.72% among 360,000;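 active means inhibition of the luminescence signal of 40% or more relative to plate controls, in a single-dose primary screen at 18.75 µM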
* hit, by the source's call; ? = inconclusive; . = not tested or not shown; ! = not confirmed by another sample.

SMILES | CF NFkB block | Shn3 inh set2 | Peg3 prom inh | KKLEB cytotox | MITF TRPM1 inh | HIF-2a block
Cn1c(=O)n(CCCOc2ccc(Br)cc2)c2ccccc21 | 8 | -3 | -61 | -1 | 7 | -68
COc1cccc(-c2sc3cc(OC)c(OC)cc3c2-c2ccc(OCCN3CCCCC3)cc2)c1 | 21 | 4 | 97* | -14 | 45 | 6
Cn1nc(C(C)(C)C)cc1NC(=O)C1(C)CCN1C(=O)c1ccccc1CCc1ccccc1 (stereo unspecified) | 16 | -5 | 23 | -14 | . | 8
CC1(C)CC(=O)C=C(c2ccc(-c3cnc4ccccc4c3)cc2)C1=O | -22 | -47 | -97 | -2 | . | -50
C=CCNCC(=O)N1N=C(c2ccc3ccccc3c2)CC1c1ccc(OC)cc1 (stereo unspecified) | 16 | 40 | 66* | -12 | -1 | -34
CCN1/C(=C/c2cc[n+](C)cc2)C=Cc2cc(C)ccc21 | -46 | 80 | 61* | 1 | 70* | 6
CCC(C)NC(=O)c1ccc2c(Cl)c3c(nc2c1)CCC3 (stereo unspecified) | 4 | -82 | -242 | -11 | -53 | -331
O=C(NCc1ccccc1)NC1(C(=O)Nc2ccc3c(c2)OCCO3)CCCCC1 | 5 | 50 | -12 | -10 | 65* | -2
CN1NC(c2ccccc2)NN(C)C1=O | -6 | 15 | 3 | -18 | . | -38
Cc1ccc2[nH]c3c(c2c1)CCCC3NCCO (stereo unspecified) | -5 | -3 | 52* | 3 | -6 | 13
O=Cc1nccc2ccccc12 | 28 | -3 | 5 | 12 | 7 | -4
COC(=O)c1c(-c2ccc(C)cc2)csc1NC(=O)Cc1ccc(OC)c(OC)c1 | 3 | 34 | 19 | -6 | 2 | 18
CCOC(=O)c1ccc(NC2=CC(=O)C(=O)c3ccccc32)cc1 | 89* | 31 | 116* | -72* | 75* | -33
O=C(NCc1ccccc1)C1C(c2ccccc2)=Nc2ccccc2N1C(=O)c1cccnc1 (stereo unspecified) | . | . | . | . | . | 1
CC1CCc2cc(F)ccc2N1C(=O)CSc1nnc2c(n1)[nH]c1ccccc12 (stereo unspecified) | -13 | 27 | 65* | 10 | -5 | 17
O=C(NCc1ccccc1Cl)c1ccc2sc([C@@H]3O[C@H](CO)[C@H](O)[C@H](O)[C@H]3O)nc2c1 | 14 | -1 | -6 | 4 | . | 2
COc1cccc(C(C[N+](=O)[O-])c2c(C)[nH]n(-c3ccccc3)c2=O)c1 (stereo unspecified) | -3 | -12 | 20 | 5 | -8 | 11
C[n+]1c2n(c3ccccc31)N=C(c1ccc(Cl)cc1)CS2 | -13 | 15 | 17 | -4 | 61* | 15
CCc1nc2c(OCC(=O)C(C)(C)C)cccn2c1N(C=O)Cc1ccc(OC)cc1 | -7 | 0 | 10 | 1 | . | 14
C[C@@H](N)C(=O)N[C@H]1CCC2C3CC=C4C[C@@H](O)CC[C@]4(C)C3CC[C@@]21C (stereo partly specified) | 3 | -5 | -1 | 1 | -13 | 7
Cc1cccc(C)c1NC(=O)CCCSc1nc2ccccc2s1 | 8 | 1 | -40 | 5 | 5 | -54
COc1ccccc1C(=O)NC(=Nc1nc2ccccc2o1)NC(=O)c1ccccc1OC | -56 | 6 | 86*! | 0 | 15 | -11
COCc1c(C(=O)Nc2nnc(C3CC3)s2)oc2ccccc12 | -56 | -12 | -44 | 5 | . | -67
O=C1NC[C@H](CCCCN2C[C@H](Cc3ccccc3)N(CCc3ccc(O)cc3)C(=O)C2=O)N(CCC2CCCCC2)C1=O | . | . | . | . | . | -3
COc1ccc(C(=O)Nc2ccccc2C(=O)N/N=C/c2cccc3ccccc23)cc1 | -6 | -18 | -65 | -88* | -9 | -36
SMILES | CF NFkB block | Shn3 inh set2 | Peg3 prom inh | KKLEB cytotox | MITF TRPM1 inh | HIF-2a block
CC(=O)N(C)c1ccc(OCC(O)Cn2c3ccc(Cl)cc3c3cc(Cl)ccc32)cc1 (stereo unspecified) | -6 | 24 | 61* | -13 | -3 | 28
COc1ccc(OC)c2cc3ccccc3cc12 | -53 | 12 | 55* | -3 | 27 | -29
COc1ccc(NC(=O)CCCN2C(=O)/C(=C\c3ccco3)SC2=S)cc1 | 5 | -21 | 21 | -1 | 6 | 61*
COc1cccc(CNC(=O)C2=Cc3cccc(OC)c3OC2)c1 | 18 | 11 | 58* | -1 | -1 | 1
C=CC[C@H](CC(=O)N(CCO)Cc1ccccc1)C(=O)N[C@@H](COC(=O)[C@@H](CC=C)Cc1ccc(F)cc1)Cc1c[nH]c2ccccc12 | 7 | -12 | 60* | 7 | 1 | -37
O=C1/C(=N\S(=O)(=O)c2cccs2)C([n+]2ccccc2)=C([O-])c2ccccc21 | 68* | -13 | 35 | 0 | 104* | 44*
COc1ccc(C(=O)Nc2cc(OC)c(NC(=O)Nc3ccccc3)cc2OC)cc1 | -1 | 13 | 16 | 6 | . | 13
C=C1C(=O)O[C@H]2[C@H]1[C@@H](O)CC(=C)[C@@H]1CC(=O)[C@@H](C)[C@H]21 | 85* | 73 | 36 | 11 | 38 | 26
OC[C@@H]1CN(Cc2ccccc2)C[C@H](n2cnc3c(N4CCOCC4)ncnc32)O1 | -54 | -3 | -5 | -10 | . | 0
C=C[C@H]1CN2CC[C@H]1C[C@H]2[C@H](O)c1ccnc2ccc(OC)cc12 | 16 | 6 | 8 | -21 | 1 | -12
O=C(Nc1ccc2c(c1)OCO2)C1Cc2c(-c3ccc4c(c3)OCO4)ccnc2O1 (stereo unspecified) | -2 | -11 | 20 | -12 | . | 9
COc1ccccc1/C=C/C1(C(=O)NC2CCCC2)CC(=O)N1c1ccc(C)cc1 (stereo unspecified) | 26 | 0 | 41 | -18 | 4 | 21
CC(C)(C)c1ccc(Cn2c(=N)n(CC(O)c3ccco3)c3ccccc32)cc1 (stereo unspecified) | 25 | 83* | 105* | -22 | 98* | 1
COc1ccc2[nH]c3c(c2c1)CCN1C(=O)C(CC(=O)NC/C=C(\C)CCC=C(C)C)C[C@H](C(=O)N2CCOCC2)[C@@]31CCC1CCCC1 (stereo partly specified) | -16 | 36 | 59* | 8 | 25 | 0
Nc1cccc(-c2c[nH]c3ncc(-c4cccnc4)cc23)c1 | 80* | 27 | 5 | -6 | 16 | -8
N#CCSc1nc2cc(C(=O)N3CCCC3)ccc2c(=O)n1Cc1ccccc1 | 20 | 12 | 26 | -14 | 20 | 22
Cc1ccc(C(=O)Nc2nnc(NC(=S)Nc3ccccc3)s2)cc1 | 65* | -23 | -77 | -2 | -47 | -123
CCN(CC)S(=O)(=O)c1ccc(N2CCOCC2)c(NC(=O)c2cc(-c3ccccn3)nc3ccccc23)c1 | 97* | 19 | 62* | -89* | 5 | -5
O=C(C[C@H]1C/C=C\C[C@H](Cc2ccc(F)cc2)C(=O)O[C@@H](c2ccccc2)CNC1=O)N[C@@H](CO)Cc1ccccc1 | -15 | 18 | 42 | -8 | 8 | -1
CCOC(=O)COc1ccc(S(=O)(=O)N2CCN(C(=O)OCC)CC2)cc1 | 2 | 3 | 9 | -6 | 8 | 17
COc1ccccc1Cc1c(-c2ccco2)nc2cc(C)c(Br)c(C)n12 | . | . | . | . | . | 8
